Experiments:
Experiment in all cases: DAPPL (digital affinity profiling via proximity ligation, sequencing); 10 mM Tris-HCl pH 7.5, 50 mM NaCl, 1 mM DTT, 4% glycerol, room temperature, 30 min; GST-TFs on glutathione beads, 16-mer random dsDNA library, 0.1% formaldehyde crosslink after washing; high values mean tight binding
Details in all cases: protein: recombinant; tags: N-terminal GST; dsDNA, one strand shown
FLI1 = biological target: T1, FLI1 (Homo sapiens, UniProt Q01543 1-452)
T1 sequence: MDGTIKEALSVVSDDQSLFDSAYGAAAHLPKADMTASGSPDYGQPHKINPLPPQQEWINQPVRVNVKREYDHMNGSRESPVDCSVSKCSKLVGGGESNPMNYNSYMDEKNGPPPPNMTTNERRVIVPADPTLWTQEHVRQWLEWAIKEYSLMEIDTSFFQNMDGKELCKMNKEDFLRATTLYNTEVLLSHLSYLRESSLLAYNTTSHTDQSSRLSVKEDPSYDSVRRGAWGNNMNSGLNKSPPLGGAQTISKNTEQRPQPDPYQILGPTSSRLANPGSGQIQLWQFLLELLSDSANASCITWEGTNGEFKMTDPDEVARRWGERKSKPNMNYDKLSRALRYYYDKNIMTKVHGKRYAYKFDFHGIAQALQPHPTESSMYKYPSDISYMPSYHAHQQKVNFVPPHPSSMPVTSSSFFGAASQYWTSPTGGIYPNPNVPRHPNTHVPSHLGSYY
Outline: (§1)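 After expression in yeast as GST fusions, human transcription factors were bound to glutathione beads, DNA-barcoded and mixed with a tag-only sample. The pools were incubated with 200 nmole of a 16-mer random double-stranded DNA library in Tris/NaCl/DTT/glycerol buffer (30 min, room temperature), washed and crosslinked with 0.1% formaldehyde. Proximity ligation with BsaI/T4 ligase ran for 1 h at 37 °C, before PCR amplification and sequencing on an Illumina NextSeq500. Binding signal is a hexamer's read frequency for a factor divided by its frequency for the tag-only sample.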

ELK1 = biological target: T2, ELK1 (Homo sapiens, UniProt P19419 1-428)
T2 sequence: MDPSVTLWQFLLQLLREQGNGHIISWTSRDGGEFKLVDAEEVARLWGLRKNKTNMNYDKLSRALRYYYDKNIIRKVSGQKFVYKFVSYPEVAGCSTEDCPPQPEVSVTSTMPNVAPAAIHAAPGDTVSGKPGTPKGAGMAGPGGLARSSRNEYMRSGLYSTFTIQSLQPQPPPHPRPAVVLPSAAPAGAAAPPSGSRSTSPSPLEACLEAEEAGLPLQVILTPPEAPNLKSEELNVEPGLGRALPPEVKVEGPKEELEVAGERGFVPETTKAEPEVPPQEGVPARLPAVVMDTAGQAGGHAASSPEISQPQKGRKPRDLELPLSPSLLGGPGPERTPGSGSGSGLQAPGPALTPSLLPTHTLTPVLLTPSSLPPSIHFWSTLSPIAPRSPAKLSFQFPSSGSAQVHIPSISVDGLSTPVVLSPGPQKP
Outline: as §1

GABPA = biological target: T3, GABPA (Homo sapiens, UniProt Q06546 1-454)
T3 sequence: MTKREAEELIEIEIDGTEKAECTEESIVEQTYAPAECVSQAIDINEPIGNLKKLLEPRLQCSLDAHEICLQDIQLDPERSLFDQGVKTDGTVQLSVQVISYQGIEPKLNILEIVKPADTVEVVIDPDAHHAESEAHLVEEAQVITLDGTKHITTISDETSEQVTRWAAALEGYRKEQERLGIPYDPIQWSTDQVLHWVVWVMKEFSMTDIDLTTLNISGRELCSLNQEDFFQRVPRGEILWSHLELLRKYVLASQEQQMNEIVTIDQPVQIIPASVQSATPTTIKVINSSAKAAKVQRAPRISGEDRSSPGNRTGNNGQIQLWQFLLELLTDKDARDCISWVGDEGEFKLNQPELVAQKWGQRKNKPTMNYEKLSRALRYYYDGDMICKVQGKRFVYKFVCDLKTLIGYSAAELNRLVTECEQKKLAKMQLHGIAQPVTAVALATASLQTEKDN
Outline: as §1

ERG = biological target: T4, ERG (Homo sapiens, UniProt P11308 1-479)
T4 sequence: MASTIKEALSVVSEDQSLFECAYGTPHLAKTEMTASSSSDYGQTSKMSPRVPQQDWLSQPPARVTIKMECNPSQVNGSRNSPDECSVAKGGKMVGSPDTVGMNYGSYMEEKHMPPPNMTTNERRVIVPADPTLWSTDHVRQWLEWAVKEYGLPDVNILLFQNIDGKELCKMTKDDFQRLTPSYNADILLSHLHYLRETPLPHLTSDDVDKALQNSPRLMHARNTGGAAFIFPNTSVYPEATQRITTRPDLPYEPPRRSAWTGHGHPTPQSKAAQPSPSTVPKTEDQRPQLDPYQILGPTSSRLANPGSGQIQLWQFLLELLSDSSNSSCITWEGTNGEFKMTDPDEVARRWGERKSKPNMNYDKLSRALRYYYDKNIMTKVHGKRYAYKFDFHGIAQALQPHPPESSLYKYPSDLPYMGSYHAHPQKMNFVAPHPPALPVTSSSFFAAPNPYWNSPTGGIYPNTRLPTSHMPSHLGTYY
Outline: as §1

ELF1 = ELF1 (Homo sapiens, UniProt P32519 1-619)
Chain of ELF1 (P32519 whole entry): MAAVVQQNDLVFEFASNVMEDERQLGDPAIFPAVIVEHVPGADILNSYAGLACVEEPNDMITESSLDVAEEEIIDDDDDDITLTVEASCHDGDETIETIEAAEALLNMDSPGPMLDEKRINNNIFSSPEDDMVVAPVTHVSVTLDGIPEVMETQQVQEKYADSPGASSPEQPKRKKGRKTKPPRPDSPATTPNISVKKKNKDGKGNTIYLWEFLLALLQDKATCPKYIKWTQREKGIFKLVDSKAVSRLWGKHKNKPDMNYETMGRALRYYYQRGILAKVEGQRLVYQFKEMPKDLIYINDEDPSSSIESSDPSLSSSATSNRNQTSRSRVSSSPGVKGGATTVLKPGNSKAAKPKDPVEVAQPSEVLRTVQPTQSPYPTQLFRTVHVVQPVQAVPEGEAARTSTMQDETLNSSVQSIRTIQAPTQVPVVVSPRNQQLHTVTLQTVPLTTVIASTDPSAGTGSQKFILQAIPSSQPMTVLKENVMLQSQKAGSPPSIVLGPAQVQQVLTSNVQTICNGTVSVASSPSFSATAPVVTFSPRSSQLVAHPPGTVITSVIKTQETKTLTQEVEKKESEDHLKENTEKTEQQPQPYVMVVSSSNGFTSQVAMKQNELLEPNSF
Outline: as §1

EHF = biological target: T5, EHF (Homo sapiens, UniProt Q9NZC4 1-300)
T5 sequence: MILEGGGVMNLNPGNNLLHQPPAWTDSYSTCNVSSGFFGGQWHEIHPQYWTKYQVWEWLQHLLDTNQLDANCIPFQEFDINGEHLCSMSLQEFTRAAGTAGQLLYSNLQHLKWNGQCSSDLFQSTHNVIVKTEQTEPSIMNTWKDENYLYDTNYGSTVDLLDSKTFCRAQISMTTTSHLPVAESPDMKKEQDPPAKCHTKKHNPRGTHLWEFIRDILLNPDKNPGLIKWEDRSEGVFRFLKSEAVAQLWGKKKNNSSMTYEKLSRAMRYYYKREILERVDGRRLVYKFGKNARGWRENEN
Outline: as §1

SPI1 = SPI1 (Homo sapiens, UniProt P17947 1-270)
Outline: as §1

SPIB = SPIB (Homo sapiens, UniProt Q01892 1-262)
Chain of SPIB (Q01892 whole entry): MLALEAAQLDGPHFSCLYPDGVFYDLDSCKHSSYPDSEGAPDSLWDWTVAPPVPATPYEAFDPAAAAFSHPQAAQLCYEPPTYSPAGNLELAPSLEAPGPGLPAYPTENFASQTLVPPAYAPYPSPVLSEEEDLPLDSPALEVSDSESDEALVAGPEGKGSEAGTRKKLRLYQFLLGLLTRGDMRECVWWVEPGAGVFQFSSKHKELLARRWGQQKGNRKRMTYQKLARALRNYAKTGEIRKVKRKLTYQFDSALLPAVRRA
Outline: as §1

ELK3 = biological target: T6, ELK3 (Homo sapiens, UniProt P41970 1-407)
T6 sequence: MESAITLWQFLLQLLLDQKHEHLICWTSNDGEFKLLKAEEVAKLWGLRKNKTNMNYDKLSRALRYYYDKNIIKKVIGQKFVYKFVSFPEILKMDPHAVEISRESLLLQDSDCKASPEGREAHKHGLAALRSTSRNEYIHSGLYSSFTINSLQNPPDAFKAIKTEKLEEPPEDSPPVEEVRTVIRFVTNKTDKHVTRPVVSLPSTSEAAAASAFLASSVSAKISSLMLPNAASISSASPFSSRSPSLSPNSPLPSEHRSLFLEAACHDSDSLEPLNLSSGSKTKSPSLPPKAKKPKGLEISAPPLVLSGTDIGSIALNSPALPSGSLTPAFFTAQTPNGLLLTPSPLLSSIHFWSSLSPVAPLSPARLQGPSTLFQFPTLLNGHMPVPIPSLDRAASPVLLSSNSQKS
Outline: as §1

FEV = biological target: T7, FEV (Homo sapiens, UniProt Q99581 1-238)
T7 sequence: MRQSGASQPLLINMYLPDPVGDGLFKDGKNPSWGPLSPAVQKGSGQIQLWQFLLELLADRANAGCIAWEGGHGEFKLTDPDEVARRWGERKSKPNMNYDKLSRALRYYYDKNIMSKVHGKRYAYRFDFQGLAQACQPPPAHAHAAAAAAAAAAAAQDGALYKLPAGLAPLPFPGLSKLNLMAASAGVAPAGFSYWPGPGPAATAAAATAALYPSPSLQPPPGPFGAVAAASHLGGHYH
Outline: as §1

ETV5 = ETV5 (Homo sapiens, UniProt P41161 1-510)
Chain of ETV5 (P41161 whole entry): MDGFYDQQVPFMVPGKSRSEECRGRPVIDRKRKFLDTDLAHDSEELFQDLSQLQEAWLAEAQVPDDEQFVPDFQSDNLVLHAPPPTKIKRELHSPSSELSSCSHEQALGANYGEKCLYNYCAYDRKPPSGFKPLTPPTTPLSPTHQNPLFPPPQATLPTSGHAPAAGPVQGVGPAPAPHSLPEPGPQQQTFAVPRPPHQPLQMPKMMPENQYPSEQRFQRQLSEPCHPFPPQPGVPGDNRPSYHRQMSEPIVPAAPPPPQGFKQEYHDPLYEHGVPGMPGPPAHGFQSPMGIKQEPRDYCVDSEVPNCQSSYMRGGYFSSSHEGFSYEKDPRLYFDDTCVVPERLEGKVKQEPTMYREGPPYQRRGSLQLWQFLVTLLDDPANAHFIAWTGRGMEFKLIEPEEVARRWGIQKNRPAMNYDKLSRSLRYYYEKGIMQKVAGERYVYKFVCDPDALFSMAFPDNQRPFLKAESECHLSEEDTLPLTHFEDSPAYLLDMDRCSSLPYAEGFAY
Outline: as §1

SPIC = biological target: T8, SPIC (Homo sapiens, UniProt Q8N5J4 1-248)
T8 sequence: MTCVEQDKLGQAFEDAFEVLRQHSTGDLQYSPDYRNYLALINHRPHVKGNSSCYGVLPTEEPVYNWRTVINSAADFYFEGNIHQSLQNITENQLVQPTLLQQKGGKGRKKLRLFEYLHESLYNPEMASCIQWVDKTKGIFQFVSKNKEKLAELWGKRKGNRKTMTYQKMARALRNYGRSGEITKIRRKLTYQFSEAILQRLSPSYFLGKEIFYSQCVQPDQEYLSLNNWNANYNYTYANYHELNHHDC
Outline: as §1

ELF4 = ELF4 (Homo sapiens, UniProt Q99607 1-663)
Chain of ELF4 (Q99607 whole entry): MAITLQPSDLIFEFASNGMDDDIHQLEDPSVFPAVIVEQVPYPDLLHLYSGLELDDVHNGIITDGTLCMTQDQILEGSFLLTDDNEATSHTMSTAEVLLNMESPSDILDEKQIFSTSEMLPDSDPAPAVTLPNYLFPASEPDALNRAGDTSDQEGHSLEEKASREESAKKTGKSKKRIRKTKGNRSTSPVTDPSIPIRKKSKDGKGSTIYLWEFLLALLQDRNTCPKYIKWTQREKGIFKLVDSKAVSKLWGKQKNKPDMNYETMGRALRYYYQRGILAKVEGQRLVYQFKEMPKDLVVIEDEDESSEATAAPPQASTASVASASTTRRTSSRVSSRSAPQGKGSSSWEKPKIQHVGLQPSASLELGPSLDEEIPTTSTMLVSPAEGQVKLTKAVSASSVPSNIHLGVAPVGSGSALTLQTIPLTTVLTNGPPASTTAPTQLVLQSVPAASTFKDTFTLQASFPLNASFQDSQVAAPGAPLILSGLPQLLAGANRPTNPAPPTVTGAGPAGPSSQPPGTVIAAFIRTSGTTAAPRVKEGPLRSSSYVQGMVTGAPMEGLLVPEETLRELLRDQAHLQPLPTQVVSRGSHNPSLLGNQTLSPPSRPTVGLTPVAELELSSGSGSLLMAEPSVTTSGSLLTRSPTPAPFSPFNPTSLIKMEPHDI
Outline: as §1

ELK4 = biological target: T9, ELK4 (Homo sapiens, UniProt P28324-2 1-405)
T9 sequence: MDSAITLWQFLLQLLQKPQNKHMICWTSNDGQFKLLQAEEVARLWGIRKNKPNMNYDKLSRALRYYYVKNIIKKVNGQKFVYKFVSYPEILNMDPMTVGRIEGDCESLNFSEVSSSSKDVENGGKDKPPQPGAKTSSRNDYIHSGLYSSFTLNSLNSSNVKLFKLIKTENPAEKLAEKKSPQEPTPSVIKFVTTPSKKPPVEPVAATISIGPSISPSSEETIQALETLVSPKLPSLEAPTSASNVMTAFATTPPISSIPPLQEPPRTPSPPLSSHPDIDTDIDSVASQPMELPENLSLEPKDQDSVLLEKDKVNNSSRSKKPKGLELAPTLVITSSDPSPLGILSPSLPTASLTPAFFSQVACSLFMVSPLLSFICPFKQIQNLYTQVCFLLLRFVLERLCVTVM
Outline: as §1

ETV2 = biological target: T10, ETV2 (Homo sapiens, UniProt O00321 1-342)
T10 sequence: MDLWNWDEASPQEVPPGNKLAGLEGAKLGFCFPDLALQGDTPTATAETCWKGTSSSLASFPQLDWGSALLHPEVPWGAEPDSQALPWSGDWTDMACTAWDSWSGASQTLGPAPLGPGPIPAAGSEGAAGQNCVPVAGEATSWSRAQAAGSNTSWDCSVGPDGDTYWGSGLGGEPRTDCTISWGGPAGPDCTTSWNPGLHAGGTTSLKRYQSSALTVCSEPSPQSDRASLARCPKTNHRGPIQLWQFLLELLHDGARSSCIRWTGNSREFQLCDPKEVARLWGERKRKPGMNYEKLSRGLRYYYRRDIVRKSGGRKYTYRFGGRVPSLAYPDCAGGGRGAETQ
Outline: as §1

ELF3 = biological target: T11, ELF3 (Homo sapiens, UniProt P78545 1-371)
T11 sequence: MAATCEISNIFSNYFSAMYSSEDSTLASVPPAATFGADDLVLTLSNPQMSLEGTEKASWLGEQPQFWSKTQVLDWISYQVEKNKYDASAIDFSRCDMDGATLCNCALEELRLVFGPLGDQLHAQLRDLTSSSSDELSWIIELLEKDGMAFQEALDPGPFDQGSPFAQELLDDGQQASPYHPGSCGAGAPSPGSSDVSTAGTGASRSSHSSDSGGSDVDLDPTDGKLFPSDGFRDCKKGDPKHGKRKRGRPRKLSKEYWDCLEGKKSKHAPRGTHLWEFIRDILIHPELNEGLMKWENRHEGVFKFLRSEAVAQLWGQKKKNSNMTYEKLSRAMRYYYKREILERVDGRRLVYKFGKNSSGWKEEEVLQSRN
Outline: as §1

ETV1 = ETV1 (Homo sapiens, UniProt P50549 1-477)
Chain of ETV1 (P50549 whole entry): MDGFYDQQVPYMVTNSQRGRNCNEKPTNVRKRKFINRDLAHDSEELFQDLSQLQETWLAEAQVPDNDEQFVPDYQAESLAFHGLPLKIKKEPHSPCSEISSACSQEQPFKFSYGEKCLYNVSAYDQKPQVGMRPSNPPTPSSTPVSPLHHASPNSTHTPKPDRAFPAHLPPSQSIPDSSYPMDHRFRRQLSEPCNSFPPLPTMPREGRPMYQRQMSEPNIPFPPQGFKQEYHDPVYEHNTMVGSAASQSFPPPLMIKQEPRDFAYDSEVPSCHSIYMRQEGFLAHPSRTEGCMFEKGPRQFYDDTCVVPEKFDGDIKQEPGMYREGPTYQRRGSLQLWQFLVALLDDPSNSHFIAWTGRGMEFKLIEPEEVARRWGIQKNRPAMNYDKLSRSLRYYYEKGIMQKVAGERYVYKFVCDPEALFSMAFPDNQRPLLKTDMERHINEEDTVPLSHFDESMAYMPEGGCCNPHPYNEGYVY
Outline: as §1

| Sequence | binding signal (FLI1) | binding signal (ELK1) | binding signal (GABPA) | binding signal (ERG) | binding signal (ELF1) | binding signal (EHF) | binding signal (SPI1) | binding signal (SPIB) | binding signal (ELK3) | binding signal (FEV) | binding signal (ETV5) | binding signal (SPIC) | binding signal (ELF4) | binding signal (ELK4) | binding signal (ETV2) | binding signal (ELF3) | binding signal (ETV1) |
| --- | --- | --- | --- | --- | --- | --- | --- | --- | --- | --- | --- | --- | --- | --- | --- | --- | --- |
| CACACG | 1.14 fold enrichment (6-mer frequency, TF over GST control) | 1.11 fold enrichment (6-mer frequency, TF over GST control) | 1.23 fold enrichment (6-mer frequency, TF over GST control) | 1.07 fold enrichment (6-mer frequency, TF over GST control) | 1.21 fold enrichment (6-mer frequency, TF over GST control) | 1.12 fold enrichment (6-mer frequency, TF over GST control) | 1.08 fold enrichment (6-mer frequency, TF over GST control) | 1.15 fold enrichment (6-mer frequency, TF over GST control) | 1.03 fold enrichment (6-mer frequency, TF over GST control) | 1.14 fold enrichment (6-mer frequency, TF over GST control) | 1.11 fold enrichment (6-mer frequency, TF over GST control) | 1.15 fold enrichment (6-mer frequency, TF over GST control) | 1.18 fold enrichment (6-mer frequency, TF over GST control) | 1.17 fold enrichment (6-mer frequency, TF over GST control) | 1.24 fold enrichment (6-mer frequency, TF over GST control) | 1.07 fold enrichment (6-mer frequency, TF over GST control) | 1.16 fold enrichment (6-mer frequency, TF over GST control) |
| TACAAC | 1.16 fold enrichment (6-mer frequency, TF over GST control) | 1.17 fold enrichment (6-mer frequency, TF over GST control) | 1.16 fold enrichment (6-mer frequency, TF over GST control) | 1.14 fold enrichment (6-mer frequency, TF over GST control) | 1.16 fold enrichment (6-mer frequency, TF over GST control) | 1.14 fold enrichment (6-mer frequency, TF over GST control) | 1.08 fold enrichment (6-mer frequency, TF over GST control) | 1.18 fold enrichment (6-mer frequency, TF over GST control) | 1.23 fold enrichment (6-mer frequency, TF over GST control) | 1.17 fold enrichment (6-mer frequency, TF over GST control) | 1.13 fold enrichment (6-mer frequency, TF over GST control) | 1.22 fold enrichment (6-mer frequency, TF over GST control) | 1.11 fold enrichment (6-mer frequency, TF over GST control) | 1.07 fold enrichment (6-mer frequency, TF over GST control) | 1.09 fold enrichment (6-mer frequency, TF over GST control) | 1.02 fold enrichment (6-mer frequency, TF over GST control) | 1.13 fold enrichment (6-mer frequency, TF over GST control) |
